From PubChem BioAssay (Tox21)
Records with an inconclusive call do not appear. A number with no mark means an inactive call. Calls of active or inactive are those of the source. Calls come from the whole dose curve; as a rule, active = well fitted curve in the direction sought with a large enough effect in the repeat runs; inconclusive = weak or mixed curves; inactive = no such curve, though single readings can be large; an effect the other way counts as inactive or inconclusive.

Biological target: Voltage-gated inwardly rectifying potassium channel KCNH2 (Homo sapiens) (UniProt Q12809)
Assay: Human Ether-a-go-go-Related Gene (hERG) channel small molecule antagonists: fluorescence cell-based qHTS assay (AID 1671200); note: potency is the fitted concentration of half-maximal effect;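 for activity change, negative = inhibition: hERG-expressing U2OS cells given a thallium stimulus after FluxOR II dye loading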
Conditions: hERG-U2OS cells, FluxOR thallium flux fluorescence; series mostly up to 76.8 µM; activity change, negative = inhibition: at the top concentration
How it was run: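 Quantitative HTS in hERG-U2OS cells: thallium entry through the channel reports activity, read as continuous 480/540 nm fluorescence over 2 min after stimulus addition.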
% is set by controls: 0 for no effect and ±100 for the full control effect.
Note: nearly all actives have a fitted effect of over 50% in size.

Voltage-gated inwardly rectifying potassium channel KCNH2 (Homo sapiens), sequence (Q12809 whole entry, looked up): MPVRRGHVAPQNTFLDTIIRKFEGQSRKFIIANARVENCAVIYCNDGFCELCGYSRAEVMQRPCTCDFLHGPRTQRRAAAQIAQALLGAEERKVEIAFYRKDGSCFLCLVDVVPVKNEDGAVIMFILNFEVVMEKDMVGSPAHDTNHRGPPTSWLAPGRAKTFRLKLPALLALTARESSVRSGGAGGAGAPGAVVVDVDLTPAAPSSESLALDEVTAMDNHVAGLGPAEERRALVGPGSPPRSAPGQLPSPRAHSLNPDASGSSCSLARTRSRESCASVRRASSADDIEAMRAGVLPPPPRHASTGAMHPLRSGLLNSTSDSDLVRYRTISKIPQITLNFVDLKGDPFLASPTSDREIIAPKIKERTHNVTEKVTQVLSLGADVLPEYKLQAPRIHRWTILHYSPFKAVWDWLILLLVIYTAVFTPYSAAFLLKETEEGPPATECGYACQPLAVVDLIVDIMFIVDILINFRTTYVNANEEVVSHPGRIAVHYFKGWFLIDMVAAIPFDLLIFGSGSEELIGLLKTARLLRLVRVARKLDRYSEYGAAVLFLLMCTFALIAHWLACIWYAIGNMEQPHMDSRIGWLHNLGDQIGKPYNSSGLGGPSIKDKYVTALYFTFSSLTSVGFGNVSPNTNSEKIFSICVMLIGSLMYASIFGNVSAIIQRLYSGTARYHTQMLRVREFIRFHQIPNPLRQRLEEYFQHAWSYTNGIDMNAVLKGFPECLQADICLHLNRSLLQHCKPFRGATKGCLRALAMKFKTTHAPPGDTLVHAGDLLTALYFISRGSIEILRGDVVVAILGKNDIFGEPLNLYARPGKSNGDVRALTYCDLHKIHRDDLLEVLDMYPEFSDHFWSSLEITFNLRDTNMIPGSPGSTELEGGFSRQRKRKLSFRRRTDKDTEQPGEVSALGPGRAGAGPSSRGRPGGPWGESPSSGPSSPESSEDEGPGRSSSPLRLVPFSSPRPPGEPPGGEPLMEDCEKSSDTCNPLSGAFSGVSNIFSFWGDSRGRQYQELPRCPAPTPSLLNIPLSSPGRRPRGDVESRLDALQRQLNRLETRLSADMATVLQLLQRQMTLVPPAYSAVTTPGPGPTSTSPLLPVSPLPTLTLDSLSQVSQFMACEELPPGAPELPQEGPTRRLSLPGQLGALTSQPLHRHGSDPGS

Row | SMILES | activity change, negative = inhibition | Potency
1 | NCCc1ccn[nH]1 | -1.96% [at 35.3 µM] | 
2 | O=C(O)/C=C/c1ccccc1 | 0.213% | 
3 | COc1ccc(/C=N/NC(=O)c2ccncc2)cc1OC | 0.521% [at 35.3 µM] | 
4 | NS(=O)(=O)c1cc2c(cc1Cl)NC(C(Cl)Cl)NS2(=O)=O (stereo unspecified) | 6.17% [at 35.3 µM] | 
5 | Nc1ccc(/C=C/c2ccc(N)cc2S(=O)(=O)O)c(S(=O)(=O)O)c1 | 0.168% [at 0.29 µM] | 
6 | Cc1c(C(C)C)c(=O)n(-c2ccccc2)n1C | -0.336% [at 35.3 µM] | 
7 | Nc1ccc(S(=O)(=O)Nc2ccccn2)cc1 | 1.83% [at 35.3 µM] | 
8 | OC(CCN1CCCCC1)(c1ccccc1)c1ccccc1 |  | 9.52 µM (active)
9 | COCC(=O)Nc1c(I)c(C(=O)NCC(O)CO)c(I)c(C(=O)N(C)CC(O)CO)c1I (stereo unspecified) | -0.467% [at 35.3 µM] | 
10 | O=c1cc(O)c(Cl)c[nH]1 | 0.336% [at 35.3 µM] | 
11 | COc1cc2c3cc1Oc1cc(ccc1O)C[C@@H]1c4c(cc(OC)c(O)c4Oc4ccc(cc4)C[C@@H]3N(C)CC2)CC[N+]1(C)C | 2.66% [at 35.3 µM] | 
12 | O=C(/C=C/c1ccccc1)NCCO | -7.93% [at 35.3 µM] | 
13 | CCNC(=O)/C=C/c1cccc(Br)c1 | -3.3% [at 35.3 µM] | 
14 | NS(=O)(=O)c1cc2c(cc1Cl)NC(CC1CCCC1)NS2(=O)=O (stereo unspecified) | -14.6% [at 35.3 µM] | 
15 | CNCc1ccccc1 | 1.19% [at 35.3 µM] | 
16 | CCCCOC(=O)C(=O)OCCCC | -5.84% | 
17 | NS(=O)(=O)c1ccc(Cl)c(S(N)(=O)=O)c1 | 1.2% [at 35.3 µM] | 
18 | Cc1oc(=O)oc1CN1CCN(c2cc3c(cc2F)c(=O)c(C(=O)O)c2n3C(C)S2)CC1 (stereo unspecified) | -3.42% [at 35.3 µM] | 
19 | COc1cc2c(Nc3ccc(Br)cc3F)ncnc2cc1OCC1CCN(C)CC1 | -1.12% [at 35.3 µM] | 
20 | O=c1[nH]c(=O)c2ccccc2o1 | 0.11% [at 35.3 µM] | 
21 | Nc1ccc(S(=O)(=O)NC(=O)c2ccccc2)cc1 | -2.97% [at 35.3 µM] | 
22 | CC(=O)Nc1ncc([N+](=O)[O-])s1 | 0.61% [at 35.3 µM] | 
23 | Cn1c(=O)c2c(ncn2CC2OCCO2)n(C)c1=O | 2.12% [at 35.3 µM] | 
24 | CN[C@@H]1[C@H](O)[C@H](NC)[C@H]2O[C@@]3(O)C(=O)C[C@@H](C)O[C@H]3O[C@@H]2[C@H]1O | 4.93% [at 35.3 µM] | 
25 | O=C(Nc1cccc(C2=NCCN2)c1)Nc1cccc(C2=NCCN2)c1 | 4.21% [at 15.8 µM] | 
26 | Cc1ccc(S(=O)(=O)NC(=O)NC2CCCCCCC2)cc1 | -0.875% [at 35.3 µM] | 
27 | O=C(Oc1ccccc1C(=O)O)c1ccccc1O | 2.93% [at 35.3 µM] | 
28 | NC(=O)NC(=O)Cc1ccccc1 | 0% [at 35.3 µM] | 

Biological target: Cytochrome P450 3A4 (Homo sapiens) (UniProt P08684)
Assay: Cytochrome P450 Family 3 Subfamily A Member 4 (CYP3A4) small molecule antagonists: luciferase reporter qHTS assay (AID 1671201)
Conditions: P450-Glo CYP3A4 enzyme, luciferin luminescence, 1 h; series mostly up to 115 µM; activity change, negative = inhibition: at the top concentration
How it was run: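 Inhibition of CYP3A4 is measured as loss of light: the enzyme converts a proluciferin substrate to luciferin, detected luminescently. Reaction ran 1 h at room temperature with NADPH regeneration after a 10 min compound preincubation.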

Cytochrome P450 3A4 (Homo sapiens), sequence (P08684 whole entry, looked up): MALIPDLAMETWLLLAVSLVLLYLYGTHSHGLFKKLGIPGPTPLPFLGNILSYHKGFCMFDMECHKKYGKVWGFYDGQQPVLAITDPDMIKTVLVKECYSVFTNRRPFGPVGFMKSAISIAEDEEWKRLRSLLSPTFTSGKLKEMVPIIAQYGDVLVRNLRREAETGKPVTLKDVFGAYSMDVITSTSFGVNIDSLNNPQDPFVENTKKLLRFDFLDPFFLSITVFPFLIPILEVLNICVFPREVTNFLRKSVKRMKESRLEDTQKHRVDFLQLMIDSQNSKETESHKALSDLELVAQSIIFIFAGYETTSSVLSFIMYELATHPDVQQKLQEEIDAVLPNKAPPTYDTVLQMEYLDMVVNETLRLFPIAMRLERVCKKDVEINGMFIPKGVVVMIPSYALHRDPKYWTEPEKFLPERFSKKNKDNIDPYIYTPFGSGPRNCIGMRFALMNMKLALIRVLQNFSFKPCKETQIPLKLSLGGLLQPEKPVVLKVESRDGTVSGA

Row | SMILES | activity change, negative = inhibition
29 | NCCc1ccn[nH]1 | 8.84% [at 52.9 µM]
30 | Nc1ccc(/C=C/c2ccc(N)cc2S(=O)(=O)O)c(S(=O)(=O)O)c1 | 15.4% [at 0.435 µM]
31 | Cc1c(C(C)C)c(=O)n(-c2ccccc2)n1C | 9.47% [at 52.9 µM]
32 | OC(CCN1CCCCC1)(c1ccccc1)c1ccccc1 | -3.14% [at 52.9 µM]
33 | CC(C)(CO)[C@@H](O)C(=O)NCCCO | 0.81% [at 52.9 µM]
34 | COCC(=O)Nc1c(I)c(C(=O)NCC(O)CO)c(I)c(C(=O)N(C)CC(O)CO)c1I (stereo unspecified) | 8.06% [at 52.9 µM]
35 | COc1cc2c3cc1Oc1cc(ccc1O)C[C@@H]1c4c(cc(OC)c(O)c4Oc4ccc(cc4)C[C@@H]3N(C)CC2)CC[N+]1(C)C | -0.41% [at 52.9 µM]
36 | O=C(/C=C/c1ccccc1)NCCO | -12.8% [at 52.9 µM]
37 | CCNC(=O)/C=C/c1cccc(Br)c1 | 9.57% [at 52.9 µM]
38 | CC(=O)N(CC(O)CO)c1c(I)c(C(=O)NCC(O)CO)c(I)c(C(=O)NCC(O)CO)c1I (stereo unspecified) | 8.32% [at 52.9 µM]
39 | CNCc1ccccc1 | 3.12% [at 52.9 µM]
40 | O=c1[nH]c(=O)c2[nH]c(=O)[nH]c2[nH]1 | 20% [at 10.5 µM]
41 | COc1cc2c(Nc3ccc(Br)cc3F)ncnc2cc1OCC1CCN(C)CC1 | 10.2% [at 52.9 µM]
42 | NC(=O)C1(N2CCCCC2)CCN(CCCC(=O)c2ccc(F)cc2)CC1 | 30.9% [at 52.9 µM]
43 | O=c1[nH]c(=O)c2ccccc2o1 | 0.456% [at 52.9 µM]
44 | Cn1c(=O)c2c(ncn2CC2OCCO2)n(C)c1=O | 3.9% [at 52.9 µM]
45 | O=C(Oc1ccccc1C(=O)O)c1ccccc1O | 12.3% [at 52.9 µM]
46 | NC(=O)NC(=O)Cc1ccccc1 | 10.6% [at 52.9 µM]
